One may read the inhibition as the relative decrease from the control value, in per cent.

Consider 96 compounds from PubChem BioAssay AID1822 (The Scripps Research Institute Molecular Screening Center, 2009).

The campaign covered roughly 290,000 compounds. About 3,500 (1.2%) were called active. The full list was thinned out, with actives kept by preference. Values without a mark were called inactive.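 The calls were made as follows: active = inhibition above the campaign mean inhibition over all tested compounds plus 3 SD (cut at about 28% in these data); inactive = the rest.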

For the assay, the system named is M18 aspartyl aminopeptidase (Plasmodium falciparum 3D7). In words: inhibition of P. falciparum M18 aminopeptidase – biochemical, QFRET, recombinant enzyme, primary screen (AID 1822).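 Also: 0% = plate median of test compound wells and 100% = 2 mM ZnCl2.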 Conditions: recombinant PfM18AAP, H-Glu-NHMec fluorogenic cleavage; at 7.35 µM; active compounds read high.
In the case of `CCN1CCN(C(=O)C2CCN(S(=O)(=O)c3cc(Cl)ccc3Cl)CC2)CC1`, the inhibition was -5.08%.
The result for `CC(=O)NC(CC(=O)O)c1ccc(F)cc1` (stereo unspecified) reads 4.92%.
In the case of `O=C(C1CCCO1)N1CCN(S(=O)(=O)c2ccc(Br)cc2)CC1` (stereo unspecified) it was -7.44%; in that of `CC1=NN(c2ccc(Cl)c(C(=O)O)c2)C(=O)/C1=C/c1ccc(-c2ccccc2[N+](=O)[O-])o1`, 3.82%; in that of `Cc1cccc(C(=O)NC(=S)N(C)C2CCCCC2)c1`, 7.02%.
In the case of `Cc1cc(NC(=O)CSc2nc(=O)cc(N)n2-c2ccc(F)cc2)no1`, the inhibition is 2.27%.
The result for `O=C(CNC(=O)C1COc2ccccc2O1)N/N=C/c1cc(Br)c(O)c(Br)c1` (stereo unspecified) reads 10.4%.
Regarding `C/C(CC1CC(C)(C)OC1=O)=N/Nc1nc(-c2ccccc2)cs1` (stereo unspecified), the inhibition is 6.59%.
The result for `Cc1ccc2c(c1)c1ncnc(N3CCc4ccccc4C3)c1n2C` reads -0.51%; that for `Cn1c2ccc(F)cc2c2nnc(NN)nc21`, 30.3% (active).
In the case of `Oc1ccc(Cl)cc1/C=N/c1nc2ccccc2[nH]1` it was 0.82%; in that of `CCOC(=O)c1cc(Sc2ccccc2N)cc(C(=O)OCC)n1`, 10.8%.
In the case of `COc1cccc(COc2ccc(N(C)S(=O)(=O)c3ccccc3)cc2)c1` it was 4.14%.
For `CCOC(=O)CSc1nc2sc3c(c2c(=O)[nH]1)CC(C)(C)OC3`, the inhibition is 10.6%.
The result for `O=C(Nc1ccc(F)cc1)C1CCCN(S(=O)(=O)c2ccc(-n3cnnn3)cc2)C1` (stereo unspecified) reads -11.3%; that for `CN(C)c1ccc(CNC(=O)CN2C(=O)COc3ccc(S(=O)(=O)N4CCCC4)cc32)cc1`, 4.42%.
As to `COc1ccc(OCc2n[nH]c(=S)n2N)cc1`, the inhibition was 32.5% (active).
The result for `Cc1cc(C)nc(Nc2n[nH]c(-c3ccccc3N)n2)n1` reads -3.26%; that for `CCCc1nnc(NC(=O)CCC(=O)N2CCN(S(=O)(=O)c3ccc(OC)cc3)CC2)s1`, 3.89%; that for `CCOC(=O)N1CCN(C(=O)c2ccc3c(=O)n(CCc4ccc(OC)c(OC)c4)c(=O)[nH]c3c2)CC1`, 4.45%.
The result for `CCc1cc(=O)oc2c(C)c(OCC(=O)NCCN3CCOCC3)ccc12` reads -0.48%; that for `CCn1c(SCC(=O)NNC(=O)c2ccc(OC)cc2)nnc1C(C)C`, 4.07%.
The result for `CC(C)CNC(=O)C(=O)NCC(c1ccc2c(c1)OCO2)N1CCOCC1` (stereo unspecified) reads -5.45%; that for `CC(=O)Oc1ccccc1C(=O)Nc1ncc([N+](=O)[O-])s1`, 35.7% (active).
`CCn1c(CNS(=O)(=O)c2ccc(Cl)cc2)n[nH]c1=S`: the inhibition was 31.8% (active).
In the case of `O=C(CSc1nc2ccccc2[nH]1)Nc1nc(-c2ccccc2)c(-c2ccccc2)o1` it was 1.21%; in that of `Cn1cccc1C(=O)N1CCc2ccccc2C1`, -5%.
Turning to `COc1ccc(CC(=O)Nc2nc(-c3ccc(F)c(F)c3)cs2)cc1OC`, the inhibition was 0.44%.
The result for `O=[N+]([O-])c1ccc(N=Cc2c(O)ccc3ccccc23)cc1` reads -0.85%; that for `O=C(Nc1cccc([N+](=O)[O-])c1)Nc1ccc(Cl)cn1`, -7.59%.
The result for `Cc1cc(C)nc(N/N=C/c2c(C)oc3ccccc23)n1` reads -6.94%; that for `CC(C)c1ccc(S(=O)(=O)NC2CCCC2)cc1`, -8.03%.
On to `Cc1ccc(-c2nc3ccccc3[nH]c2=O)cc1`, for which the inhibition is -7.7%.
The result for `Cc1ccc(NC(=O)c2c(NC(=O)CCC(=O)O)sc3c2CCCCC3)cc1` reads 36.1% (active).
Turning to `Cn1c(=O)[nH]c(=O)c2c1[nH]c(=S)n2Cc1ccccc1`, the inhibition was 51.6% (active).
The result for `CCOc1ccccc1-c1cc(C(=O)N/N=C(\C)c2cccnc2)c2ccccc2n1` reads 1.07%; that for `CC(=O)c1cnc(Nc2nc(C)c3cc(C)ccc3n2)nc1C`, 1.6%.
The result for `COc1cc(/C=N\Nc2ccc([N+](=O)[O-])cn2)ccc1OCC(=O)O` reads 43.1% (active); that for `N#Cc1cccc(CSc2ncnc(N)n2)c1`, 3.53%.
As for `COc1cccc(-n2c(N)cc(=O)nc2SCC(=O)Nc2cc(C)on2)c1`, the inhibition was -2.14%.
As for `Cc1c(OC(C)C(=O)NCC2CCC(C(=O)O)CC2)ccc2c1oc(=O)c1ccccc12` (stereo unspecified), the inhibition is 5.1%.
`O=C1C(=O)N(CCCO)C(c2ccccc2)/C1=C(\O)c1ccc(Br)cc1` (stereo unspecified): the inhibition is -0.04%.
In the case of `Cc1cccc(N(Cc2ccccc2)C(=O)c2ccccc2F)c1` it was 0.68%; in that of `CCOCCCNC(=O)c1ccc(CS(=O)(=O)c2cccc(C(F)(F)F)c2)o1`, 78.5% (active).
In the case of `CCC(=O)NC(Nc1cc(C)ccn1)(C(F)(F)F)C(F)(F)F` it was -6.4%; in that of `COc1ccc(OC)c(C(O)c2nc3ccccc3n2C)c1` (stereo unspecified), 2.35%; in that of `CC(C)(C)c1ccc(CN2C(=O)c3ccccc3S2(=O)=O)cc1`, 7.13%.
Take `Cc1cccc(C(=O)Nc2ccc(C(=O)N/N=C/c3cccc(C)n3)cc2)c1`: the inhibition is -3.2%.
The result for `COc1cc(/C=C2/C(=O)NN(c3cccc(Cl)c3)C2=O)cc(Br)c1O` reads 32.2% (active).
In the case of `O=C(Nc1ccccc1)/C(=C\c1ccco1)NC(=O)c1ccco1` it was 8.12%; in that of `O=C(CSc1nc(-c2ccccc2)cs1)Nc1cccc([N+](=O)[O-])c1`, 1.5%; in that of `Cc1ccc2c(c1)c1ncn(Cc3ccc(F)cc3)c(=O)c1n2C`, -2.55%.
The result for `CC(=O)c1c(C)n(-c2ccc(C)cc2)c2ccc(O)cc12` reads -3.09%.
As to `Cc1csc(NC(=O)NC2(C(F)(F)F)Oc3ccccc3O2)n1`, the inhibition was 70.8% (active).
In the case of `O=C(Nc1nnc(C2COc3ccccc3O2)o1)c1ccc(F)cc1` (stereo unspecified) it was 5.07%; in that of `Cc1ccc(C)c(NC(=O)CCC(=O)N/N=C2/CC(=O)CC(C)(C)C2)c1`, -1.68%; in that of `CCn1cc(CCC(=O)NCc2ccc(F)cc2)c2ccccc21`, -10.5%.
The result for `Oc1ccc(-n2nnnc2SCc2c(F)cccc2Cl)cc1` reads 9.59%.
The result for `C[C@H](NC(=O)c1nc[nH]c1C(=O)NCC(=O)OC(C)(C)C)c1ccccc1` reads 1.03%.
For the compound `O=c1c(/C=N/O)coc2ccc(Cl)cc12`, the inhibition was 8.13%.
The result for `COc1cc(CN2CCN(Cc3ccc(C)cc3)CC2)c([N+](=O)[O-])cc1OC` reads 29.9% (active); that for `S=C(NCCc1ccccc1)N1CCCCC1`, -5.18%.
With `Cc1nc2sc(C(=O)c3ccccc3)c(N)c2c2c1CCCC2`, the inhibition was 1.45%.
In the case of `O=C1CCN(CCCc2ccccc2)CCN1CCO` it was 10.1%.
Consider `Cc1ccsc1/C=N/Nc1ccc(Cl)nn1`, for which the inhibition is 38.9% (active).
In the case of `CCCOc1ccc(C2NC(=O)NC(c3ccccc3)=C2C(C)=O)cc1OCC` (stereo unspecified) it was -0.97%; in that of `CCOc1ccccc1NC(=O)NC1CCCCCCC1`, -2.13%; in that of `Cc1cc(N/N=C/c2ccccc2F)c2ccccc2n1`, 3.64%.
The result for `O=C(Nc1ccccc1)c1ccco1` reads 2.58%.
In the case of `O=C(Nn1cnnc1)c1ccc([N+](=O)[O-])cc1` it was 30.2% (active); in that of `CN(C(=O)CC1C(=O)NCCN1Cc1ccc(F)cc1Cl)C1CCCCC1` (stereo unspecified), -5.56%; in that of `COc1ccc(C(=O)NC(=S)NNC(=O)c2c(-c3ccccc3)noc2C)cc1`, 5.86%.
Consider `Cc1ccc(NNC(=O)c2cccs2)cc1Cl`, for which the inhibition is 28.9% (active).
In the case of `Cc1ccc(CN(Cc2cccnc2)C(=S)Nc2cccc(Cl)c2C)cc1`, the inhibition is -8.48%.
In the case of `CCCCNc1ccc(C(=O)Nc2cccc(C)n2)cc1[N+](=O)[O-]` it was -6.29%.
In the case of `CC(=O)c1ccc(N2CCN(C(=O)C3CCN(S(=O)(=O)c4ccc5c(c4)CC(C)N5C(=O)C4CC4)CC3)CC2)cc1` (stereo unspecified) it was -0.32%.
In the case of `O=C(CN1CCOC1=O)N1CCCC(Nc2ccc(F)c(F)c2)C1` (stereo unspecified), the inhibition is -0.1%.
In the case of `O=C(NCCN1CCOC1=O)C1CCC(=O)N(CCc2ccc(Cl)cc2)C1` (stereo unspecified) it was -13.3%; in that of `COc1cc(S(=O)(=O)Nc2ncn[nH]2)ccc1Cl`, 51.4% (active).
The result for `CSc1nnc(NC(=O)c2nc(S(=O)(=O)Cc3ccc(C)cc3)ncc2Cl)s1` reads -15.5%; that for `O=[N+]([O-])c1ccc(N2CCSCC2)cc1O`, 7.26%.
In the case of `O=C(O)c1cccc(NC(=S)N/N=C/c2c[nH]c3ccccc23)c1` it was 38.5% (active); in that of `Cc1cc(=O)oc2c(C)c(OC(C)C(=O)NC3CCN(Cc4ccccc4)CC3)ccc12` (stereo unspecified), -1.22%.
As to `S=C(NCCCc1ccccc1)Nc1ccc(Br)cc1`, the inhibition was -6.24%.
Take `O=C(CN1CCOCC1)Nc1cc(Cl)ccc1Cl`: the inhibition is 1.38%.
The result for `NC(=O)c1c(Nc2nc3c(F)cccc3s2)sc2c1CCCC2` reads 49.1% (active); that for `Cc1c(NC(=O)Nc2ccccc2Cl)sc(=S)n1C`, 4.48%; that for `CC(C)=CCN1CCN(CCCc2ccccc2)CC1CCO` (stereo unspecified), -4.62%.
In the case of `O=C(CCN1CCN(C/C=C/c2ccccc2)CC1)Nc1ccccc1Cl` it was -14.5%; in that of `O=c1[nH]c(=S)[nH]c2[nH]c(=S)[nH]c12`, 43.7% (active).
The result for `COc1cccc(C(=O)Nc2nnc(S(=O)(=O)N3CCOCC3)s2)c1` reads 1.13%; that for `CCS(=O)(=O)Nc1ccc(C(=O)NCCSc2ccccc2)cc1`, -4.1%; that for `CC(=O)Nc1cccc(C(=O)OCN2C(=O)c3ccccc3C2=O)c1`, 1.1%.
With `COc1cc(NC(=O)C2=CC(c3ccco3)=NS(=O)(=O)N2C)cc(OC)c1OC`, the inhibition is 3.32%.
In the case of `Cc1cc2c(C)nc(N/N=C/c3ccccc3)nc2o1` it was 37.1% (active); in that of `Cc1ccc(C(=O)NC(=S)NCCN2CCOCC2)cc1`, -7.16%.
